Data: PubChem BioAssay (EPA / NIEHS)
Activity calls are given as the source filed them. The calls were made as follows: active = hit-call score of the fitted dose curve at least 0.9, where 1 is the maximum; inactive = score below 0.9.

How the values were obtained:
[1] = BSK_hDFCGF_SRB: Viability Assessment in the BioMAP Diversity Plus: hDFCGF Assay (AID 2283061); details: primary human foreskin fibroblasts;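 also: cells exposed to compound for 24 h before the read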
Procedure, shortened: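 Cells were dosed with test chemical, cultured 24 h, fixed with 10% TCA, then stained with 0.1% SRB and read at 560 nm. The fibroblasts were human foreskin primary cells, and DMSO served as baseline.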

[2] = read-out: TIMP metallopeptidase inhibitor 1 (TIMP1), TIMP1 (gene 7076); experiment: BSK_hDFCGF_TIMP1: BioMAP Diversity Plus: hDFCGF Assay for TIMP metallopeptidase inhibitor 1 (TIMP1) Biomarker Activity (AID 2283062); details: primary human foreskin fibroblasts; actives raise or lower the signal
Procedure, shortened: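 Fibroblasts from human foreskin are treated with test chemical and harvested at 24 h. TIMP-1 is quantified by ELISA, and gain or loss of signal is scored against DMSO.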

[3] = read-out: Monokine induced gamma interferon (MIG), CXCL9 (gene 4283); experiment: BSK_hDFCGF_MIG: BioMAP Diversity Plus: hDFCGF Assay for Monokine induced gamma interferon (MIG) Biomarker Activity (AID 2283063); details: primary human foreskin fibroblasts; actives raise or lower the signal
Procedure, shortened: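 MIG signal, determined by ELISA, reflects 24 h chemical exposure of human skin primary fibroblasts. DMSO serves as negative control and baseline.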

[4] = read-out: Matrix Metallopeptidase 1 (MMP1), MMP1 (gene 4312); experiment: BSK_hDFCGF_MMP1: BioMAP Diversity Plus: hDFCGF Assay for Matrix Metallopeptidase 1 (MMP1) Biomarker Activity (AID 2283064); details: primary human foreskin fibroblasts; actives raise or lower the signal
Procedure, shortened: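 Primary human foreskin fibroblasts exposed to chemicals for 24 h; MMP1 measured by ELISA. Cytotoxicity tracked by SRB staining in parallel cultures; bidirectional fit relative to DMSO.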

[5] = read-out: Vascular cell adhesion molecule 1 (VCAM1), VCAM1 (gene 7412); experiment: BSK_hDFCGF_VCAM1: BioMAP Diversity Plus: hDFCGF Assay for Vascular cell adhesion molecule 1 (VCAM1) Biomarker Activity (AID 2283065); details: primary human foreskin fibroblasts; actives raise or lower the signal
Procedure, shortened: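 Cells are dosed, cultured for 24 h, then VCAM-1 is quantified by ELISA; signal increases and decreases are both fitted relative to DMSO.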

[6] = read-out: Plasminogen activator inhibitor-1 (PAI1), SERPINE1 (gene 5054); experiment: BSK_hDFCGF_PAI1: BioMAP Diversity Plus: hDFCGF Assay for Plasminogen activator inhibitor-1 (PAI1) Biomarker Activity (AID 2283066); details: primary human foreskin fibroblasts; actives raise or lower the signal
Procedure, shortened: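 Human foreskin fibroblast primary cells, 24 h chemical exposure; PAI-1 measured by ELISA. Bidirectional fitting relative to DMSO; parallel cultures stained with SRB for total protein to flag overt cytotoxicity.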

[7] = read-out: Intercellular Adhesion Molecule 1 (ICAM1), ICAM1 (gene 3383); experiment: BSK_KF3CT_ICAM1: BioMAP Diversity Plus: KF3CT Assay for Intercellular Adhesion Molecule 1 (ICAM1) Biomarker Activity (AID 2283067); details: primary human keratinocytes with fibroblasts; actives raise or lower the signal
Procedure, shortened: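 Dose the keratinocyte/fibroblast co-culture, wait 24 h, measure ICAM-1 by ELISA, then fit increases or decreases against DMSO. Cytotoxicity is checked in parallel cultures by SRB total-protein staining.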

[8] = read-out: Interferon-gamma inducible Protein 10 (IP10), CXCL10 (gene 3627); experiment: BSK_KF3CT_IP10: BioMAP Diversity Plus: KF3CT Assay for Interferon-gamma inducible Protein 10 (IP10) Biomarker Activity (AID 2283068); details: primary human keratinocytes with fibroblasts; actives raise or lower the signal
Procedure, shortened: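 KF3CT co-culture (keratinocytes + foreskin fibroblasts), 24 h compound, IP-10 by ELISA; bidirectional fit vs DMSO baseline.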

[9] = BSK_KF3CT_SRB: Viability Assessment in the BioMAP Diversity Plus: KF3CT Assay (AID 2283069); details: primary human keratinocytes with fibroblasts;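 also: fitted for both signal gain and loss against DMSO baseline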
Procedure, shortened: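 Human keratinocyte and foreskin fibroblast co-culture exposed to chemical for 24 h. Total protein measured in parallel cultures by 0.1% sulforhodamine B staining after 10% TCA fixation, read at 560 nm; bidirectional fit relative to DMSO.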

[10] = read-out: Interleukin-1 alpha (IL1a), IL1A (gene 3552); experiment: BSK_KF3CT_IL1a: BioMAP Diversity Plus: KF3CT Assay for Interleukin-1 alpha (IL1a) Biomarker Activity (AID 2283070); details: primary human keratinocytes with fibroblasts; actives raise or lower the signal
Procedure, shortened: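 Primary human keratinocyte plus foreskin fibroblast co-culture, dosed and measured at 24 h in 96-well plates. IL-1a level quantified by ELISA; bidirectional fit relative to DMSO.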

[11] = read-out: TIMP metallopeptidase inhibitor 2 (TIMP2), TIMP2 (gene 7077); experiment: BSK_KF3CT_TIMP2: BioMAP Diversity Plus: KF3CT Assay for TIMP metallopeptidase inhibitor 2 (TIMP2) Biomarker Activity (AID 2283071); details: primary human keratinocytes with fibroblasts; actives raise or lower the signal
Procedure, shortened: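 Co-culture of human primary keratinocytes and foreskin fibroblasts, measured 24 h after chemical dosing. TIMP-2 quantified by ELISA and fitted in both directions relative to DMSO. Cytotoxicity checked in parallel cultures by SRB total-protein staining.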

[12] = read-out: C-C motif chemokine 2 (Homo sapiens) (UniProt P13500); experiment: BSK_KF3CT_MCP1: BioMAP Diversity Plus: KF3CT Assay for Monocyte Chemoattractant Protein 1 (MCP1/CCL2) Biomarker Activity (AID 2283073); details: primary human keratinocytes with fibroblasts; actives raise or lower the signal
Procedure, shortened: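 Keratinocytes and foreskin fibroblasts were co-cultured, dosed with chemical, and sampled 24 h later. MCP-1 was quantified by ELISA, and the endpoint was analyzed with bidirectional fitting using DMSO as negative control.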

[13] = read-out: Matrix Metallopeptidase 9 (MMP9), MMP9 (gene 4318); experiment: BSK_KF3CT_MMP9: BioMAP Diversity Plus: KF3CT Assay for Matrix Metallopeptidase 9 (MMP9) Biomarker Activity (AID 2283074); details: primary human keratinocytes with fibroblasts; actives raise or lower the signal
Procedure, shortened: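 Human keratinocyte and foreskin fibroblast co-culture exposed to chemicals for 24 h; MMP9 biomarker measured by ELISA, bidirectional fitting relative to DMSO; cytotoxicity tracked by SRB total protein staining in parallel cultures.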

[14] = read-out: urokinase plasminogen activator (uPA), PLAU (gene 5328); experiment: BSK_KF3CT_uPA: BioMAP Diversity Plus: KF3CT Assay for urokinase plasminogen activator (uPA) Biomarker Activity (AID 2283075); details: primary human keratinocytes with fibroblasts; actives raise or lower the signal
Procedure, shortened: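 Primary human keratinocyte/foreskin fibroblast co-culture exposed to chemical; uPA measured by ELISA at 24 h. Bidirectional fit versus DMSO, with parallel SRB total-protein staining for cytotoxicity.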

CD40, CD40 (gene 958) = experiment: BSK_LPS_CD40: BioMAP Diversity Plus: LPS Assay for CD40 Biomarker Activity (AID 2283076); details: primary human HUVEC with PBMC; actives raise or lower the signal
Procedure, shortened: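 CD40 signal, measured by ELISA, is fitted in both directions relative to DMSO vehicle. The system is an LPS-driven human vascular primary co-culture of endothelial cells and PBMC, sampled 24 h after compound addition.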

[15] = read-out: E-selectin (Homo sapiens) (UniProt P16581); experiment: BSK_LPS_Eselectin: BioMAP Diversity Plus: LPS Assay for Eselectin Biomarker Activity (AID 2283077); details: primary human HUVEC with PBMC; actives raise or lower the signal
Procedure, shortened: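 Signal of E-selectin, detected by ELISA, served as the endpoint; cells were umbilical vein endothelium with PBMC, read 24 h after treatment. DMSO defined baseline, and both increases and decreases were fitted.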

[16] = BSK_LPS_SRB: Viability Assessment in the BioMAP Diversity Plus: LPS Assay (AID 2283079); details: primary human HUVEC with PBMC;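 also: total protein by sulforhodamine B absorbance as a cytotoxicity measure; measured one day after compound addition; fitted in both directions against DMSO so loss or gain of signal counts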
Procedure, shortened: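 Overt cytotoxicity was gauged by sulforhodamine B total-protein staining in a primary human vascular endothelial and mononuclear cell co-culture 24 h post-dosing. Activity was fitted in both directions relative to DMSO.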

[17] = read-out: Interleukin-1 alpha (IL1a), IL1A (gene 3552); experiment: BSK_LPS_IL1a: BioMAP Diversity Plus: LPS Assay for Interleukin-1 alpha (IL1a) Biomarker Activity (AID 2283080); details: primary human HUVEC with PBMC; actives raise or lower the signal
Procedure, shortened: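 Measured: IL-1 alpha via ELISA at 24 h in LPS-activated human umbilical vein endothelium–PBMC co-culture. Baseline: DMSO, bidirectional fitting.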

[18] = read-out: Interleukin-8 (IL8), CXCL8 (gene 3576); experiment: BSK_LPS_IL8: BioMAP Diversity Plus: LPS Assay for Interleukin-8 (IL8) Biomarker Activity (AID 2283078); details: primary human HUVEC with PBMC; actives raise or lower the signal
Procedure, shortened: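 Endothelial cells and PBMC from human donors are co-cultured, treated with chemicals and LPS, then assayed for IL-8 by ELISA after 24 h. Parallel SRB staining (0.1% SRB after 10% TCA fixation, 560 nm) flags cytotoxicity.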

Measured: outcome

Chain of E-selectin (Homo sapiens) (P16581 whole entry, looked up): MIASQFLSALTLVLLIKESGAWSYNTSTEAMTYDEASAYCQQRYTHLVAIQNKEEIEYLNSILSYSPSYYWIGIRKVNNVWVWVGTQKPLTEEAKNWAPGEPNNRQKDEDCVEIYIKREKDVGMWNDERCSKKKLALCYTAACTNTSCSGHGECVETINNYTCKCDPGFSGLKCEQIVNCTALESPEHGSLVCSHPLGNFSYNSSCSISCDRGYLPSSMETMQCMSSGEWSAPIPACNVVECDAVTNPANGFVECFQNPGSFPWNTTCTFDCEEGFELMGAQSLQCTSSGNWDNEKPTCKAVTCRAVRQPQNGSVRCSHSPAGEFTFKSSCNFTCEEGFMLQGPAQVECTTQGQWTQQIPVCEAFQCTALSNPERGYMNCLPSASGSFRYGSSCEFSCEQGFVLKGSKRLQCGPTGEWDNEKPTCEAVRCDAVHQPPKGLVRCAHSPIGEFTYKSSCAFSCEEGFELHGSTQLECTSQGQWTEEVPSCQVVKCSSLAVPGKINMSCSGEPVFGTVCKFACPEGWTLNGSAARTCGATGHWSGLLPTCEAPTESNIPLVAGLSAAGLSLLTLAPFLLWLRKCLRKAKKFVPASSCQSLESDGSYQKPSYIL

CCc1cccc(CC)c1N
not listed: [18]
inactive: all other assays above

OC[C@H]1O[C@@](CO)(O[C@H]2O[C@H](CO)[C@@H](O)[C@H](O)[C@H]2O)[C@@H](O)[C@@H]1O
not listed: [18]
inactive: all other assays above

NC(N)=O
not listed: [14] | [18]
inactive: all other assays above

OCC(CO)(CO)CO
not listed: [18]
inactive: all other assays above

CCCc1ccccc1
inactive: all assays above

CCCCCCOC(=O)CC(CC(=O)OCCCCCC)(OC(=O)CCC)C(=O)OCCCCCC
not listed: [18]
inactive: all other assays above

CCCCCCCCCC
inactive: all assays above
